Test results as given in PubChem BioAssay (Tox21).
Where “and” joins values, the source holds several entries; their conditions need not be identical. Equal values may be shown once. Values without a mark were called inactive. Inconclusive results are not listed. Where a call stands in place of a potency, no number is given. Calls of active or inactive are those of the source. The call rests on the fitted dose curve; in most records, active means well fitted curve in the direction sought with a large enough effect in the repeat runs; inconclusive means weak or mixed curves; inactive means no such curve, though single readings can be large; an effect the other way counts as inactive or inconclusive.

What was measured:
[1] = Human pregnane X receptor (PXR) small molecule agonists, qHTS cell viability counter screen (AID 1346977); further: nearly all actives have a fitted effect of over 50% in size; further: potency means the concentration at half of the fitted maximal effect
Procedure, shortened: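 Readout is CellTiter-Fluor fluorescence from PXR-Luc HepG2 cells. Plated cells rested 5hr, then were treated with compounds for 24hr at 37C and 5% CO2, with reagent present during the last hour.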

[2] = Caspase-3/7 induction in HepG2 cells by small molecules, qHTS assay (AID 1346978); further: nearly all actives have a fitted effect of over 15% in size; further: potency means the concentration at half of the fitted maximal effect
Procedure, shortened: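 Wild-type HepG2 cells (2,000/well) were settled 5 h at 37 C, 5% CO2, then exposed to compounds in DMSO for 17 h. Caspase-3/7 activity was read by luminescence 30 min after adding Caspase-Glo 3/7 reagent at room temperature.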

[3] = Caspase-3/7 induction in CHO-K1 cells by small molecules, qHTS cell viability counter screen (AID 1346979); further: nearly all actives have a fitted effect of over 35% in size; further: potency means the concentration at half of the fitted maximal effect
Procedure, shortened: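 To flag cytotoxic compounds, treated CHO-K1 wild-type cells were given CellTiter-Fluor at 16hr and read fluorescently after 1hr at 37C; the caspase-3/7 luminescence was measured in these same wells.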

[4] = biological target: Nuclear receptor subfamily 1 group I member 2 (Homo sapiens) (UniProt O75469); test: Human pregnane X receptor (PXR) small molecule agonists, qHTS assay (AID 1346982); further: nearly all actives have a fitted effect of over 35% in size; further: potency means the concentration at half of the fitted maximal effect
Procedure, shortened: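 Agonist mode: luminescence from ONE-Glo after 24 h compound exposure at 37C in HepG2 cells carrying hPXR-responsive CYP3A4 luciferase, plated in charcoal-stripped serum medium 5 h beforehand.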

[5] = biological target: Nuclear receptor subfamily 1 group I member 2 (Rattus norvegicus) (UniProt Q9R1A7); test: Rat pregnane X receptor (rPXR) activation by small molecules, qHTS assay (AID 1346983); details: rPXR luciferase reporter cells, One-Glo luminescence, 24 h; max activation: stronger effect = higher value; further: nearly all actives have a fitted effect of over 20% in size
Procedure, shortened: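 Cell-based rPXR luciferase reporter assay, 2,000 cells per well, rested 5hr at 37 C before compound addition in DMSO, then 24 hr at 37 C. One-Glo reagent was added and luminescence read after 30 min at room temperature.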

[6] = biological target: Nuclear receptor subfamily 1 group I member 2 (Homo sapiens) (UniProt O75469); test: CYP3A4 induction through human pregnane X receptor (PXR) by small molecules, qHTS assay (AID 1346984); further: nearly all actives have a fitted effect of over 40% in size
Procedure, shortened: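 Read-out is luminescence after One-Glo addition, following a 3 hr, 37C incubation with Luciferin-IPA CYP3A4 substrate (3uM final). Before that, compounds were on DPX-2 cells (HepG2 co-transfected with PXR element plus CYP3A4-promoter luciferase) for 24 hr at 37C.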

[7] = biological target: Nuclear receptor subfamily 1 group I member 2 (Homo sapiens) (UniProt O75469); test: Human pregnane X receptor (PXR) activation by small molecules, qHTS assay (AID 1346985); further: nearly all actives have a fitted effect of over 40% in size; further: potency means the concentration at half of the fitted maximal effect
Procedure, shortened: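 DPX-2 cells (HepG2 co-transfected with a PXR response element and a CYP3A4-promoter luciferase construct) were seeded at 2,000 per well, rested 5 hr at 37C, then exposed to DMSO-dissolved compounds for 24 hr. Activation was read as luciferase luminescence.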

[8] = biological target: Cytochrome P450 2D6 (Homo sapiens) (UniProt P10635); test: Cytochrome P450 Family 2 Subfamily D Member 6 (CYP2D6) small molecule antagonists: luciferase reporter qHTS assay (AID 1671196); further: nearly all actives have a fitted effect of over 50% in size; further: potency means the concentration at half of the fitted maximal effect
Procedure, shortened: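 CYP2D6 activity was followed as luminescence from its luciferin product after a 1 h NADPH-driven reaction at room temperature. Enzyme-substrate mix and compound were pre-incubated for 10 min, and the signal was read 20 min after adding detection reagent.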

[9] = Caspase-3/7 induction in CHO-K1 cells by small molecules, qHTS assay (AID 1346980); further: nearly all actives have a fitted effect of over 15% in size; further: potency means the concentration at half of the fitted maximal effect
Procedure, shortened: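 Wild-type cells were seeded at 1,500 per well and settled 5 hr at 37 C, 5% CO2, then exposed to DMSO-dissolved compounds for 17 hr. Caspase-Glo 3/7 reagent was added, and luminescence was read after 30min at room temperature.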

[10] = Caspase-3/7 induction in HepG2 cells by small molecules, qHTS cell viability counter screen (AID 1346981); further: nearly all actives have a fitted effect of over 30% in size; further: potency means the concentration at half of the fitted maximal effect
Procedure, shortened: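 CellTiter-Fluor fluorescence measured viability in the same wells used for Caspase-Glo 3/7. HepG2 (wild type) at 2,000 cells/well were pre-incubated 5 hr, dosed, and given reagent at 16 hr, with 1 hr further at 37C.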

Sequence of Cytochrome P450 2D6 (Homo sapiens) (P10635 whole entry, looked up): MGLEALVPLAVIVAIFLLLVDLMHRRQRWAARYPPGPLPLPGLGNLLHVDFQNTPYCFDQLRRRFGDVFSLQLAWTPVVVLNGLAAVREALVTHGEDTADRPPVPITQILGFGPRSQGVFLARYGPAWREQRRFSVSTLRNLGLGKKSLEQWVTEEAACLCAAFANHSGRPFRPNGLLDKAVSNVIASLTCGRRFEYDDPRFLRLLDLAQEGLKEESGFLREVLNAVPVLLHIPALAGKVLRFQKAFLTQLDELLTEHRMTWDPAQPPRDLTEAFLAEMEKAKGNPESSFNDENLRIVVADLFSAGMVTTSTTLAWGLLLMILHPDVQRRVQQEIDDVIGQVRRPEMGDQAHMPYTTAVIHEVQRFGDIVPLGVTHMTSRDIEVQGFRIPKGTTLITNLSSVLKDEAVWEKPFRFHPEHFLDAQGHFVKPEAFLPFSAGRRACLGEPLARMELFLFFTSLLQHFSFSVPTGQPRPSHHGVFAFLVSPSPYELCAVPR
Sequence of Nuclear receptor subfamily 1 group I member 2 (Rattus norvegicus) (Q9R1A7 whole entry, looked up): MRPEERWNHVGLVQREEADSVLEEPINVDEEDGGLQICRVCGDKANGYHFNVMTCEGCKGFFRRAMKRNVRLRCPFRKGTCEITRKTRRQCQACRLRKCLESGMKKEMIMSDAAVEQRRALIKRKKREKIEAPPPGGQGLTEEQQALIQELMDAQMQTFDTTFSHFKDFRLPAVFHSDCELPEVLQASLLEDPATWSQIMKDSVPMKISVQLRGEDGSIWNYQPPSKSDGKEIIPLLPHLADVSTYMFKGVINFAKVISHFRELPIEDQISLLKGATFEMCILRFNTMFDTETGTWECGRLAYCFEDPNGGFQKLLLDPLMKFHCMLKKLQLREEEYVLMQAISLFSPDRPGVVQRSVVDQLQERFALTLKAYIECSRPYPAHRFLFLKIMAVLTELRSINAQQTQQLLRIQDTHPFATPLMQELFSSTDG

SMILES	Potency [1]	Potency [2]	Potency [3]	Potency [4]	max activation [5] [%]	Potency [6]	Potency [7]	Potency [8]	Potency [9]	Potency [10]	activation [4]
CCOC(=O)O[C@]1(C(=O)OCCl)CC[C@H]2[C@@H]3CCC4=CC(=O)C=C[C@]4(C)[C@H]3[C@@H](O)C[C@@]21C	inactive	inactive	inactive	5.96 µM (active)	-1.8	inactive	14.1 µM (active)	inactive	–	–	–
Cc1ccc(O)c(C(C)(C)C)c1	inactive	61 µM (active)	–	inactive	–	–	–	inactive	inactive	inactive	–
Clc1ccc(C(Cn2ccnc2)OCc2ccc(Sc3ccccc3)cc2)c(Cl)c1 (stereo unspecified)	inactive	inactive	–	26.6 µM (active)	–	–	–	–	inactive	–	–
CC(C)C(C)(C)C(C)(C)C(C)(C)S	inactive	inactive	–	27.3 µM (active)	–	–	–	39.9 µM (active)	inactive	–	–
Cc1c(C)c2c(c(C)c1OC(=O)CCC(=O)O)CC[C@@](C)(CCC[C@H](C)CCC[C@H](C)CCCC(C)C)O2	inactive	inactive	inactive	19.5 µM (active)	-1.35	inactive	inactive	inactive	–	–	–
c1ccc(CSCc2ccccc2)cc1	inactive	inactive	–	27.2 µM (active)	–	–	–	–	inactive	inactive	–
Cc1c(C)c2c(c(C)c1O)CCC(C)(COc1ccc(CC3SC(=O)NC3=O)cc1)O2 (stereo unspecified)	inactive	inactive	–	–	-5.73	–	–	inactive	–	inactive	–
Fc1ccc([C@@H]2CCNC[C@H]2COc2ccc3c(c2)OCO3)cc1	29.8 µM (active)	inactive	–	inactive	–	–	–	–	inactive	–	–
CCOC(=O)O[C@H](C)OC(=O)c1ccc2c(c1)cc(C(=O)NC1CCN(C(C)C)CC1)n2Cc1cc(-c2ccc(Cl)s2)on1	45.4 µM (active)	45.4 µM (active)	14.3 µM (active)	inactive	–	–	–	37.3 µM (active)	–	–	–
CN(C)c1ccc(C2(c3ccc(N(C)C)cc3)OC(=O)c3cc(N(C)C)ccc32)cc1	inactive	inactive	–	inactive	–	–	–	inactive	inactive	–	–
CCCCCCOC(=O)c1ccc(O)cc1	inactive	inactive	–	inactive	–	–	–	–	inactive	inactive	–
O=C(NO)C1(NS(=O)(=O)c2ccc(Oc3ccc(F)cc3)cc2)CCOCC1	inactive	inactive	–	inactive	–	–	–	inactive	inactive	inactive	–
CC(C)(C)c1ccc(C(=O)O)cc1	inactive	inactive	inactive	–	–	–	–	inactive	–	inactive	–
COC(=O)C1=C(C)NC(C)=C(C(=O)OCCc2ccc(N3CCN(C(c4ccccc4)c4ccccc4)CC3)cc2)C1c1cccc([N+](=O)[O-])c1 (stereo unspecified)	inactive	inactive	–	inactive	–	–	–	inactive	inactive	inactive	–
COc1ccc(-c2ccc3cc(C(=O)O)ccc3c2)cc1C12CC3CC(CC(C3)C1)C2	inactive	inactive	–	inactive	-8.07	inactive	inactive	–	inactive	–	–
Cc1cccc(N(C)C(=S)Oc2ccc3c(c2)C2CCC3C2)c1 (stereo unspecified)	inactive	inactive	–	11.9 µM (active)	–	–	–	–	inactive	inactive	–
CC(=O)OCC(C)OC(C)=O (stereo unspecified)	inactive	inactive	inactive	inactive	–	–	–	inactive	–	–	–
Cc1cccc2c1cc1ccc3cccc4ccc2c1c34	inactive	inactive	–	inactive	–	–	–	inactive	inactive	–	–
NNC(=O)c1cccc(C(=O)NN)c1	inactive	inactive	inactive	inactive	–	–	–	–	–	–	–
NNc1nc(-c2ccccc2)cs1	inactive	inactive	62.9 µM (active)	31.5 µM (active)	–	–	–	–	–	–	–
O=C(Oc1ccccc1)c1ccccc1C(=O)Oc1ccccc1	inactive	inactive	–	inactive	–	–	–	inactive	inactive	inactive	–

SMILES	Potency [1]	Potency [2]	Potency [3]	Potency [4]	max activation [5] [%]	Potency [6]	Potency [7]	Potency [8]	Potency [9]	Potency [10]	activation [4]
CCCCC(CC)COC(=O)c1ccccc1C(=O)O (stereo unspecified)	inactive	inactive	–	35 µM (active)	–	–	–	–	inactive	–	–
O=C(c1ccc(O)cc1O)c1ccc(O)cc1O	inactive	inactive	–	61.2 µM (active) and 43.3 µM (active)	–	–	–	7.98 µM (active) and 11.2 µM (active)	inactive	inactive	–
CC/C(=C(\c1ccc(O)cc1)c1ccc(OCCN(C)C)cc1)c1ccccc1	19.4 µM (active)	34.4 µM (active)	34.4 µM (active)	6.87 µM (active)	–	–	–	40 µM (active)	–	43.4 µM (active)	–
Cc1ccc2oc(CN(Cc3ccccc3)C(=O)Nc3c(F)cc(F)cc3F)c(-c3ccc(Cl)cc3)c2c1	inactive	inactive	–	3.74 µM (active)	–	–	–	0.194 µM (active)	inactive	inactive	–
COc1ccc(C(=O)/C(Br)=C\C(=O)O)cc1	61.1 µM (active)	inactive	54.5 µM (active)	21.7 µM (active)	-6.96	inactive	inactive	63.3 µM (active)	–	–	–
O=S1(=O)CC(Cl)(Cl)C(Cl)(Cl)C1	2.73 µM (active)	inactive	0.686 µM (active)	0.545 µM (active)	–	–	–	inactive	–	17.2 µM (active)	–
CCCCCCCC[N+](CCCCCCCC)(CCCCCCCC)CCCCCCCC	5.44 µM (active)	15.3 µM (active)	8.62 µM (active)	3.06 µM (active)	–	–	–	0.563 µM (active)	–	–	–
CC[C@H](c1ccc(O)cc1)[C@@H](CC)c1ccc(O)cc1	inactive	inactive	68.6 µM (active)	61.1 µM (active)	-4.59	inactive	–	inactive	–	–	–
CCCCCOc1ccccc1/C(=C\SC)n1ccnc1	23.7 µM (active)	inactive	16.8 µM (active)	2.98 µM (active)	–	–	–	4.36 µM (active)	–	–	–
CCCN(CCC)C(=O)C(CCC(=O)OCCCN1CCN(CCOC(=O)Cc2c(C)n(C(=O)c3ccc(Cl)cc3)c3ccc(OC)cc23)CC1)NC(=O)c1ccccc1 (stereo unspecified)	18.8 µM (active)	–	26.6 µM (active)	10.6 µM (active)	–	–	–	27.5 µM (active)	–	26.6 µM (active)	–
CC1=C(C(=O)OC(C)C)C(c2cccc([N+](=O)[O-])c2)C(C(=O)OC2CN(C(c3ccccc3)c3ccccc3)C2)=C(N)N1 (stereo unspecified)	16.8 µM (active)	–	21.1 µM (active)	9.44 µM (active)	-6.42	inactive	7.08 µM (active)	–	–	–	–
CC1=C(/C=C/C(C)=C/C=C/C(C)=C/C=O)C(C)(C)CCC1	60.8 µM (active)	–	21.6 µM (active)	15.3 µM (active)	–	–	–	63 µM (active)	–	60.8 µM (active)	–
CCCCCCCCCCCCCCCCCC[N+](C)(C)C	54.6 µM (active)	–	27.4 µM (active)	inactive	–	–	–	0.635 µM (active)	inactive	–	–
CCN1/C(=C/C=C/c2sc3ccccc3[n+]2CC)Sc2ccccc21	5.17 µM (active)	–	1.46 µM (active)	–	-26.5	inactive	inactive	12 µM (active)	–	–	29.7% [at 19 µM]
CCCCCCCCNC(C)C(O)c1ccc(SC(C)C)cc1 (stereo unspecified)	13.3 µM (active)	–	16.8 µM (active)	inactive	–	–	–	1.95 µM (active)	–	29.8 µM (active)	–
OCCN1CCN(CC/C=C2/c3ccccc3Sc3ccc(C(F)(F)F)cc32)CC1	29.8 µM (active)	–	29.8 µM (active)	inactive	-7.9	–	–	6.92 µM (active)	–	–	–
O=C(OCC(COC(=O)c1ccccc1)(COC(=O)c1ccccc1)COC(=O)c1ccccc1)c1ccccc1	inactive	–	inactive	inactive	–	–	–	inactive	inactive	inactive	–
N=C1C=CC(=C(c2ccc(N)cc2)c2ccc(N)cc2)C=C1	8.63 µM (active)	–	12.2 µM (active)	inactive	–	–	–	6.33 µM (active)	inactive	13.7 µM (active)	–
N#CSc1ccc(N)c([N+](=O)[O-])c1	30.8 µM (active)	–	38.8 µM (active)	12.3 µM (active)	–	–	–	–	inactive	54.8 µM (active)	–
N=C1N=C(N)c2cc3ccccc3cc21	15.8 µM (active)	–	25.8 µM (active)	12.2 µM (active)	–	–	–	32.6 µM (active)	–	19.3 µM (active)	–
Cc1[nH]nc2c1N=C(c1ccccc1Cl)c1cc([N+](=O)[O-])ccc1N2	13.7 µM (active)	–	21.7 µM (active)	6.11 µM (active)	–	–	–	–	19.3 µM (active)	19.3 µM (active)	–
